How the values were obtained:
Experiment in all cases: log2 ratio of Biotin-Ahx-Ub-VS probe labelling (fragment/DMSO); higher = less target engagement (more negative = stronger competition), active = hit call of the paper (q ≤ 0.05, log2 ratio ≤ -1)
Settings in all cases: compound concentration: 200 uM; treatment time: 3 h
ALG13 = biological target: T1, ALG13 (UniProt Q9NP73)
T1 sequence (whole entry): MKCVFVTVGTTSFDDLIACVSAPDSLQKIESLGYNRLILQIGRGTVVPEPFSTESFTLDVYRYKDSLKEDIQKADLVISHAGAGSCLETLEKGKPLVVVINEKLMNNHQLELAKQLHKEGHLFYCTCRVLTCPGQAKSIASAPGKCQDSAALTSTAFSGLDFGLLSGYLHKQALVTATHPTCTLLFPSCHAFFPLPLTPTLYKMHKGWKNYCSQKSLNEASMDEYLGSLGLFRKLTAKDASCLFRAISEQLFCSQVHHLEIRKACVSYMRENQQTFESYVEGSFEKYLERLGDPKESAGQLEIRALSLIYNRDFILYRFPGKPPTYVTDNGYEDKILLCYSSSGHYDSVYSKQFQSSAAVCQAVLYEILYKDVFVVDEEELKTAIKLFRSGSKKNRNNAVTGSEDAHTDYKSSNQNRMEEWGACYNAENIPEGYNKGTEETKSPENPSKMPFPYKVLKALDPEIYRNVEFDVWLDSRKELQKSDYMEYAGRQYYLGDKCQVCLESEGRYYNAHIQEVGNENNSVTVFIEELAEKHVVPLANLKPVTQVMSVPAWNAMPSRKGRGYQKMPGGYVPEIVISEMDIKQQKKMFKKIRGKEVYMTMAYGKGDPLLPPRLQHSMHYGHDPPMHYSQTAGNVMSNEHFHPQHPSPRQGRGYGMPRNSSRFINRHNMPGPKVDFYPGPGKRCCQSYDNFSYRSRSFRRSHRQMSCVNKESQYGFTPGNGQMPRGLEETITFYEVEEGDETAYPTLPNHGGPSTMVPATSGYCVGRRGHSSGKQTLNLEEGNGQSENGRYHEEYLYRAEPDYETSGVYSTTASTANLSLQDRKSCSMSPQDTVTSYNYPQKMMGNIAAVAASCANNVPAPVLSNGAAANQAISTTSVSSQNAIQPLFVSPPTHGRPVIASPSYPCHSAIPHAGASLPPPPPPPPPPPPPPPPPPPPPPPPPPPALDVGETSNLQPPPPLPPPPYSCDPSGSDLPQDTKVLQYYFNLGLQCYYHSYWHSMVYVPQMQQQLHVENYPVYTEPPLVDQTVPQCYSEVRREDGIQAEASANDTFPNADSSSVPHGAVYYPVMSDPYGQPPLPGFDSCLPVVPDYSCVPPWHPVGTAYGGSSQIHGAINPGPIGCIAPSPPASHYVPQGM
In short: (§1)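 HEK293T lysate (495 µg per sample, in Tris/CHAPS/IGEPAL buffer with protease inhibitors) was treated in triplicate with fragment at 200 µM or with DMSO for 3 h. It was then treated with Biotin-Ahx-Ub-VS (0.5 µM final) for 1 h. Labelled DUBs were NeutrAvidin-enriched, digested with LysC and trypsin, and run by diaPASEF LC-MS/MS. Spectronaut label-free quantities were global-median-normalised. Values are average log2 ratios fragment/DMSO by unpaired t-test, using proteins with ≥2 unique peptides.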

ATXN3 = ATXN3 (UniProt P54252)
In short: as §1

BAP1 = biological target: T2, BAP1 (UniProt Q92560)
T2 sequence (whole entry): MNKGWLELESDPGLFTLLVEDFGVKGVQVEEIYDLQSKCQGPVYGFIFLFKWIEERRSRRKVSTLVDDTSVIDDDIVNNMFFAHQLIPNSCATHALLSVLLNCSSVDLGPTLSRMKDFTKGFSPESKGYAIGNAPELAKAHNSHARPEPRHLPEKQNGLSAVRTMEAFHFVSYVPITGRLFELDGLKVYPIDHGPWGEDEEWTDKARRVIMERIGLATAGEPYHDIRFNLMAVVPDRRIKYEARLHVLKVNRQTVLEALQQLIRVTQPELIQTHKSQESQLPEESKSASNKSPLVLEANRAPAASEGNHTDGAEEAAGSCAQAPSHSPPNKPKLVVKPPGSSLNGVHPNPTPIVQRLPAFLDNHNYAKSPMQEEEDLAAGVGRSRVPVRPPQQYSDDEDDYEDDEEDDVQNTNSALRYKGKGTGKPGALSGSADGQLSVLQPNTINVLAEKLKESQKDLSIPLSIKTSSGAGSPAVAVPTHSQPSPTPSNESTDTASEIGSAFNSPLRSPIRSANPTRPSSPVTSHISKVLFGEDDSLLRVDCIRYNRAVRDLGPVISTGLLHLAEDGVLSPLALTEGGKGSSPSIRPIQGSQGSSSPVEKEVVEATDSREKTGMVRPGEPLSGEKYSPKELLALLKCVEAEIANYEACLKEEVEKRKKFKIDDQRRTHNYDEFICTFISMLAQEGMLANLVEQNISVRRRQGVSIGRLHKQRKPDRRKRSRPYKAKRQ
In short: as §1

EIF3F = EIF3F (UniProt O00303)
In short: as §1

EIF3H = EIF3H (UniProt O15372)
In short: as §1

FAM105A = biological target: T3, FAM105A (UniProt Q9NUU6)
T3 sequence (whole entry): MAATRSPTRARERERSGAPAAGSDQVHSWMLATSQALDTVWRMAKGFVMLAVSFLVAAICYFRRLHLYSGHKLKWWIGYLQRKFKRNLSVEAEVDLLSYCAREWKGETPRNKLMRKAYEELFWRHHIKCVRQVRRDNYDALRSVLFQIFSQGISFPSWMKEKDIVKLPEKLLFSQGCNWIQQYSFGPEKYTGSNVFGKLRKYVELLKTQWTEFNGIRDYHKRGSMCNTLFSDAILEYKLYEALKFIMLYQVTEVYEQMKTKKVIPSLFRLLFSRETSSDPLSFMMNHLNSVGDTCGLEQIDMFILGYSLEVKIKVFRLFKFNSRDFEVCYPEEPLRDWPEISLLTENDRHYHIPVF
In short: as §1

OTUB1 = OTUB1 (UniProt Q96FW1)
In short: as §1

OTUD4 = biological target: T4, OTUD4 (UniProt Q01804)
T4 sequence (whole entry): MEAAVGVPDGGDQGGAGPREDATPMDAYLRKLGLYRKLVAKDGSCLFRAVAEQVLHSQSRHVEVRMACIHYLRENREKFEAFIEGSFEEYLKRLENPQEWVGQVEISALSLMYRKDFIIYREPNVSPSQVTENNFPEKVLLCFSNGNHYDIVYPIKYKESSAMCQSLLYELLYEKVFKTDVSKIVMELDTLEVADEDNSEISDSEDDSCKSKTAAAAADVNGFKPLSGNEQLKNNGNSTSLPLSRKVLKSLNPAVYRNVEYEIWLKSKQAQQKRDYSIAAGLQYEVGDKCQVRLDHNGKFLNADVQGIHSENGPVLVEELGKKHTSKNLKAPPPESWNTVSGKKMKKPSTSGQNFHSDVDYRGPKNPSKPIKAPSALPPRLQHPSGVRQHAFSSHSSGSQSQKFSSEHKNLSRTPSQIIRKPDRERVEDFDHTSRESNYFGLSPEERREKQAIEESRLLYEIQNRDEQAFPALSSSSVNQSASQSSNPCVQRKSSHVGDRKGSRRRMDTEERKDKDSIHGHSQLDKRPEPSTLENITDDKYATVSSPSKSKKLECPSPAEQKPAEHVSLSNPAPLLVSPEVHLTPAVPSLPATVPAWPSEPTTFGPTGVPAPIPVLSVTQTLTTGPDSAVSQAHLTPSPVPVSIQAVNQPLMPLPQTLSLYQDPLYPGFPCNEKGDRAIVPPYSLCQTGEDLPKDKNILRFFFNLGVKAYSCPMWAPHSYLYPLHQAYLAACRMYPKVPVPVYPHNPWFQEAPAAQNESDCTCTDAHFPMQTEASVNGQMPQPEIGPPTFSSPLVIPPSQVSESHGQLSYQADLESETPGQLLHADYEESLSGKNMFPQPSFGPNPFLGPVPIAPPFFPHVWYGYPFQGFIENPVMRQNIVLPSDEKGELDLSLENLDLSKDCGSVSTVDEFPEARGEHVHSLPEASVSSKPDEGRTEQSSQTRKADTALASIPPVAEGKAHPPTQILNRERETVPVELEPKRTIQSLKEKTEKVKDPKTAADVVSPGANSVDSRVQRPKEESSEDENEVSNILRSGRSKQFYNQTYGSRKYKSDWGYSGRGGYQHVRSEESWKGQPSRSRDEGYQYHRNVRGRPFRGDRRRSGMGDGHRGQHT
In short: as §1

OTUD5 = biological target: T5, OTUD5 (UniProt Q96G74)
T5 sequence (whole entry): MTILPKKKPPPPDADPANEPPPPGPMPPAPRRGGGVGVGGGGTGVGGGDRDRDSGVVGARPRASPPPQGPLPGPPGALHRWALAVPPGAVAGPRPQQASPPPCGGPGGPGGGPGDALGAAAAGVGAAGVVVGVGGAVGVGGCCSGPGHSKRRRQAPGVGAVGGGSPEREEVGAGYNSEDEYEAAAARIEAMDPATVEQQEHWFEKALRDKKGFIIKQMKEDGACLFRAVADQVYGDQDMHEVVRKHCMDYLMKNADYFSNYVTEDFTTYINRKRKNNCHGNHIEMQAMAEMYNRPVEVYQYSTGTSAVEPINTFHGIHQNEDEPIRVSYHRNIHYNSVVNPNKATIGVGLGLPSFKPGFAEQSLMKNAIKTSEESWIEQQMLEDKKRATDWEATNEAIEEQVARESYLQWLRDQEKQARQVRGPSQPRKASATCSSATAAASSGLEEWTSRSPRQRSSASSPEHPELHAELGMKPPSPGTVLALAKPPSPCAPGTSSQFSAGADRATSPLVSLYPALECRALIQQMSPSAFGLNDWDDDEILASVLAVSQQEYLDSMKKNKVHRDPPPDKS
In short: as §1

Measured: log2 ratio of Biotin-Ahx-Ub-VS probe labelling

Sequence of EIF3H (O15372 whole entry): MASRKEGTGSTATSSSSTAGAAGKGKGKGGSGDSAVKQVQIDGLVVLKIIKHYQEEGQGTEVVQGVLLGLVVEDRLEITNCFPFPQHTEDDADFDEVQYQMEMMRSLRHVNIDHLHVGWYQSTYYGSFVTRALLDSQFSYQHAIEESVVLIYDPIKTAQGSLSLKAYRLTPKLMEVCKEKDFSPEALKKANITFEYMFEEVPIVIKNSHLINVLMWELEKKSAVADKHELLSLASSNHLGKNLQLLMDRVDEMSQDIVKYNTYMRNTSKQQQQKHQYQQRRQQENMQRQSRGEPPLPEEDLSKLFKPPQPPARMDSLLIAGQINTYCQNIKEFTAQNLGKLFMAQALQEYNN
Sequence of EIF3F (O00303 whole entry): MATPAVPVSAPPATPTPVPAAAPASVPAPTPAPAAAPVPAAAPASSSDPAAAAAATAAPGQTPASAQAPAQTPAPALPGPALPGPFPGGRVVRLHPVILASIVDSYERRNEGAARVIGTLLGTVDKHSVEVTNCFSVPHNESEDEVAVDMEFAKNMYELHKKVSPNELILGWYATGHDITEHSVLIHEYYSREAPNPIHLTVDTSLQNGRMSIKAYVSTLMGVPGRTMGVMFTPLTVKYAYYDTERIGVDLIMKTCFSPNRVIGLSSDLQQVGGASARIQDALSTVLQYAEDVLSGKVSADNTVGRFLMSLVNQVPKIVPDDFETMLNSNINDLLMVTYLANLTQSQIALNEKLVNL
Sequence of OTUB1 (Q96FW1 whole entry): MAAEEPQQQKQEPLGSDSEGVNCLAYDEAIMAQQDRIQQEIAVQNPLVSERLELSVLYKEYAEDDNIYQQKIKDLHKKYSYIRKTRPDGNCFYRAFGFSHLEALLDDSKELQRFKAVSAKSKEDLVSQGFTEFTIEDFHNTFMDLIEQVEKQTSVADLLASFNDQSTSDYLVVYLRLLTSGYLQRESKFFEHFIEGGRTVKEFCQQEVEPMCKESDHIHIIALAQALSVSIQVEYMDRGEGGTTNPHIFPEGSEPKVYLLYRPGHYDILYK
Sequence of ATXN3 (P54252 whole entry): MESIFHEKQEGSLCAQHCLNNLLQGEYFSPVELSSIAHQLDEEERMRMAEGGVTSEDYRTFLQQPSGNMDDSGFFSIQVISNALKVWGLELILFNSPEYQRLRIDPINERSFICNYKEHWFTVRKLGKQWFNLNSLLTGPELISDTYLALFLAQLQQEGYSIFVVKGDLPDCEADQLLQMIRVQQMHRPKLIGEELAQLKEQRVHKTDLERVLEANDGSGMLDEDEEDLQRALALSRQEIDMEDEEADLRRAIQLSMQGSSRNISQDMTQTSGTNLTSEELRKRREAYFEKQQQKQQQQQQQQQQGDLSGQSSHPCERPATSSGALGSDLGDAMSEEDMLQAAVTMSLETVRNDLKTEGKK

O=C(CCl)N[C@H]1CCS(=O)(=O)c2ccccc21
active: BAP1 -2.12 | OTUD4 -1.08
inactive: ALG13 -0.0339 | ATXN3 -0.224 | EIF3F -0.052 | EIF3H 0.251 | FAM105A -0.522 | OTUB1 0.161 | OTUD5 -0.117
